Measured values from publication PMC7826789 (International Journal of Molecular Sciences, 2021).

Legend:
Conditions in all cases: Compound Concentration (nM):1000
[1] = system: ABL1(Q252H)-phosphorylated
[2] = system: ABL1(T315I)-nonphosphorylated
[3] = system: ABL1(T315I)-phosphorylated
[4] = system: ABL1(Y253F)-phosphorylated
ABL1-nonphosphorylated = system: ABL1-nonphosphorylated
ABL1-phosphorylated = system: ABL1-phosphorylated
ABL2 = system: ABL2
ACVR1B = system: ACVR1B
ACVR1 = system: ACVR1
ACVR2A = system: ACVR2A
ACVR2B = system: ACVR2B
ACVRL1 = system: ACVRL1
ADCK3 = system: T1, ADCK3
T1 construct: gene CABC1

ADCK4 = system: ADCK4
AKT1 = system: AKT1
AKT2 = system: AKT2
AKT3 = system: AKT3
ALK(C1156Y) = system: ALK(C1156Y)
ALK(L1196M) = system: ALK(L1196M)
ALK = system: ALK
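Further: KINOMEscan scanMAX binding as percent activity remaining versus control; lower means stronger binding.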

SMILES	Percent Control [1] [%]	Percent Control [2] [%]	Percent Control [3] [%]	Percent Control [4] [%]	Percent Control (ABL1-nonphosphorylated) [%]	Percent Control (ABL1-phosphorylated) [%]	Percent Control (ABL2) [%]	Percent Control (ACVR1B) [%]	Percent Control (ACVR1) [%]	Percent Control (ACVR2A) [%]	Percent Control (ACVR2B) [%]	Percent Control (ACVRL1) [%]	Percent Control (ADCK3) [%]	Percent Control (ADCK4) [%]	Percent Control (AKT1) [%]	Percent Control (AKT2) [%]	Percent Control (AKT3) [%]	Percent Control (ALK(C1156Y)) [%]	Percent Control (ALK(L1196M)) [%]	Percent Control (ALK) [%]
COc1cc(C=NNc2ncnc3c2cnn3-c2ccccc2)ccc1O [GW513184X]	13	37	35	26	31	23	55	53	22	68	82	67	95	0	100	100	100	100	100	100
COc1cc2ncnc(Nc3ccc4c(cnn4Cc4ccccc4)c3)c2cc1OC.Cl [GW282449A]	100	100	100	100	90	100	100	100	100	100	100	97	100	100	100	100	100	96	100	93
COc1ccc2c(-c3ccnc(Nc4cccc(OC(F)(F)F)c4)n3)cnn2n1 [GW810372X]	100	100	98	100	100	100	100	100	93	100	100	100	100	100	100	100	100	86	87	88
Cl.O=C(Nc1ccc(Oc2ccc3[nH]c(NC(=O)c4ccccc4)nc3c2)cc1)Nc1cc(C(F)(F)F)ccc1F [GW709042A]	94	12	31	69	9.8	60	26	100	100	100	100	100	100	100	90	100	100	84	92	73
COc1ccccc1-c1cc(/C=C2\C(=O)Nc3ncc(Br)cc32)cc(Br)c1O [GW442130X]	86	87	100	88	84	77	100	95	100	100	100	95	100	100	93	100	100	100	100	100
Cc1cc(O)cc(C)c1/C=C/c1cncc(C(N)=O)c1 [GW435821X]	13	100	85	8.8	25	14	47	89	7.3	14	7.1	2.6	100	100	96	100	100	96	88	100
COc1cccc(-c2c[nH]c3c(N/N=C/c4ccncc4)ncnc23)c1 [GW814408X]	1.1	50	48	0.5	1.2	0.3	11	42	17	75	71	59	100	36	100	100	100	97	99	100
CN(C)CCNC(=O)Nc1ccc(N(C)c2ccnc(Nc3ccc(CS(C)(=O)=O)cc3)n2)cc1.Cl [GW830900A]	58	78	86	65	59	71	75	100	79	79	88	100	100	79	100	100	100	70	85	71
COc1cc(C)c(N(C)C(=O)CN(C)C)cc1Nc1nc(Nc2cccc(F)c2C(N)=O)c2cc[nH]c2n1 [GSK2219385]	95	65	100	100	69	87	100	100	96	100	100	100	80	100	98	85	100	4.5	13	1.7
CC(C)COC(=O)c1ccc2c(c1)/C(=C/Nc1ccc(S(N)(=O)=O)cc1)C(=O)N2 [GW416981X]	100	100	73	100	100	100	100	100	100	100	100	100	100	100	100	100	100	93	94	100
COc1ccc(COc2ccc(Cc3cnc(N)nc3N)cc2OC)cc1 [GW632580X]	92	100	87	84	90	76	91	100	74	95	100	100	92	100	75	100	100	94	87	98
NS(=O)(=O)c1ccc(N/N=C2\C(=O)Nc3ccc(-c4cnco4)cc32)cc1 [GW276655]	70	67	70	69	84	74	98	100	66	90	100	100	100	100	84	65	100	97	100	83
C[C@@H](Oc1cc(-n2cnc3ccc(OC4CCN(C)CC4)cc32)sc1C(N)=O)c1ccccc1Cl [GSK579289A]	67	61	75	60	60	48	83	81	85	57	60	100	97	20	100	100	100	82	81	87
CN(C)c1cc2c(Nc3ccc4c(cnn4Cc4ccccc4)c3)ncnc2cn1 [GW282974X]	66	74	100	65	–	54	95	100	87	100	100	87	98	100	79	100	100	97	94	100
NS(=O)(=O)c1ccc(Nc2ncc(-c3ccccc3)o2)cc1 [GW572399X]	100	100	89	100	81	87	88	100	100	100	100	100	100	100	100	100	100	96	96	87
CC1=C(C(=O)Nc2ccc3[nH]ncc3c2)C(c2ccc3ccccc3c2)CC(=O)N1 (stereo not drawn) [GSK270822A]	84	48	76	79	54	80	100	97	93	100	86	100	100	100	17	100	100	72	77	68
COc1cc(/C=N/Nc2ncnc3[nH]ncc23)ccc1O [GW578748X]	1.6	79	24	1.1	3.1	1.2	68	100	83	50	40	67	100	100	100	100	100	82	75	98
COc1ccc2cc(-c3c(-c4ccncc4)nc(-c4ccc(S(C)(=O)=O)cc4C)n3C)ccc2c1 [SB-633825]	83	53	54	86	66	75	62	19	60	100	84	100	100	80	100	94	100	70	73	58
CN1CCN(C(=O)c2ccc(NC(=O)Nc3ccc(N(C)c4ccnc(Nc5ccc(CS(C)(=O)=O)cc5)n4)cc3)cc2)CC1.Cl [GW830263A]	30	0	21	20	9	30	44	77	28	78	94	79	100	47	100	100	100	64	83	76
CCn1c(-c2nonc2N)nc2c(C#CC(C)(C)O)nc(OCCNC)cc21.Cl [GSK949675]	96	87	100	91	97	78	100	100	100	100	99	100	100	100	3.7	3.1	0.2	95	100	85
